In PubChem BioAssay AID1224921 (Broad Institute, 2016):
The campaign covered roughly 1,400 compounds. About 350 (25%) were called active. Not shown: some 2% with an inconclusive outcome. No rule for the calls is given here. The list is a sample of the results. Measured potencies and affinities stand elsewhere.

assay: inhibitors of Clostridioides difficile proliferation – 4-point retest, confirmation (AID 1224921); conditions: Clostridioides difficile clinical isolate growth, OD600, 24 h, stronger effect = lower value; at 30 µM unless noted;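 also: plate controls were DMSO wells for no effect and levofloxacin 16 µg/mL wells for full effect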

Max activity, inactive:
O=C(C[C@@H]1CC[C@@H](NC(=O)Nc2cc(F)ccc2F)[C@H](CO)O1)NCc1ccc2c(c1)OCO2 8.77%
CO[C@@H]1CN(C)C(=O)c2cc(NS(=O)(=O)c3cn(C)cn3)ccc2OC[C@@H](C)N(Cc2ccc(C(F)(F)F)cc2)C[C@H]1C 43.6%
CO[C@@H](CN(C)S(=O)(=O)c1ccc(C)cc1)[C@H](C)CN(C(=O)Nc1ccccc1F)[C@@H](C)CO -7.73% [at 8 µM]
C[C@@H]1CCCCO[C@@H](CN(C)S(=O)(=O)c2cn(C)cn2)[C@H](C)CN([C@H](C)CO)C(=O)c2cc(NS(=O)(=O)c3ccccc3)ccc2O1 -10.5% [at 0.5 µM]
C[C@@H]1CN([C@H](C)CO)C(=O)c2cc(NC(=O)Nc3cccc4ccccc34)ccc2O[C@@H](C)CCCCO[C@H]1CN(C)S(=O)(=O)c1cn(C)cn1 30.5% [at 35 µM]
CO[C@@H]1CN(C)C(=O)c2ccc(NS(=O)(=O)c3cn(C)cn3)cc2OC[C@@H](C)N(Cc2ccc(C(F)(F)F)cc2)C[C@H]1C 35.5% [at 8 µM]
CO[C@H]1CN(C)C(=O)c2cc(NC(=O)c3cccc(F)c3)ccc2OC[C@H](C)N(C(C)=O)C[C@@H]1C -4.07% [at 1.95 µM]
C[C@@H]1CN([C@H](C)CO)S(=O)(=O)c2ccc(C3=CCCCC3)cc2O[C@@H]1CN(C)Cc1ccncc1 19.4%
COc1ccc(S(=O)(=O)Nc2ccc3c(c2)OC[C@@H](C)N(C)C[C@@H](C)[C@H](OC)CN(C)C3=O)cc1 -9.73% [at 1.95 µM]
C[C@@H]1CN([C@H](C)CO)C(=O)Cc2cc(NS(C)(=O)=O)ccc2O[C@@H]1CN(C)Cc1ccc(-c2ccccc2)cc1 52.1%
O=C(C[C@@H]1C[C@@H]2c3cc(NC(=O)Nc4ccc(C(F)(F)F)cc4)ccc3O[C@@H]2[C@H](CO)O1)NCc1ccccn1 -9.23% [at 1.95 µM]
CCCC(=O)Nc1ccc2c(c1)OC[C@@H](C)N(CCc1ccccc1)C[C@H](C)[C@H](OC)CN(C)C2=O -4.85% [at 1.95 µM]
C[C@H](CO)N1C[C@H](C)[C@H](CN(C)Cc2cccnc2)Oc2cc(C3=CCCCC3)ccc2S1(=O)=O 37%
O=C(C[C@H]1C[C@H]2c3cc(NC(=O)Nc4ccc(F)cc4)ccc3O[C@H]2[C@@H](CO)O1)NC1CCCC1 -13.7% [at 8 µM]
C[C@@H]1CN([C@H](C)CO)C(=O)c2ccccc2-c2ccccc2CO[C@@H]1CN(C)S(=O)(=O)c1ccsc1 12% [at 1.95 µM]
COc1ccc(S(=O)(=O)Nc2ccc3c(c2)CC(=O)N([C@@H](C)CO)C[C@@H](C)[C@H](CN(C)CC2CCCCC2)O3)cc1 25.5%
COc1ccccc1S(=O)(=O)N[C@@H]1C=C[C@H](CC(=O)N2CCCCC2)O[C@@H]1CO -6.91% [at 0.5 µM]
C[C@H]1CCCCO[C@H](CN(C)S(=O)(=O)c2cn(C)cn2)[C@@H](C)CN([C@@H](C)CO)C(=O)c2cc(NC(=O)CCCN(C)C)ccc2O1 5.89% [at 8 µM]
C[C@H](CO)N1C[C@H](C)[C@@H](CN(C)S(=O)(=O)c2cn(C)cn2)OCCCC[C@H](C)Oc2ccc(NC(=O)Nc3cccc4ccccc34)cc2C1=O 18.8%
C[C@@H]1CN([C@H](C)CO)C(=O)c2cccc(NC(=O)Nc3ccc(C(F)(F)F)cc3)c2O[C@H]1CN(C)S(=O)(=O)c1ccc(Cl)cc1 33.1%
C[C@@H]1CN([C@@H](C)CO)C(=O)c2cccc(NC(=O)Nc3ccc(C(F)(F)F)cc3)c2O[C@H]1CN(C)S(=O)(=O)c1ccc(Cl)cc1 49.8%
CC(C)NC(=O)Nc1ccc2c(c1)CC(=O)N([C@H](C)CO)C[C@@H](C)[C@@H](CN(C)Cc1ccc(-c3ccccc3)cc1)O2 54.7%
C[C@@H]1CN([C@H](C)CO)S(=O)(=O)c2ccc(C3=CCCCC3)cc2O[C@H]1CN(C)Cc1cccnc1 53.5%
CC(C)C#Cc1ccc2c(c1)O[C@@H](CN(C)Cc1ccncc1)[C@@H](C)CN([C@H](C)CO)S2(=O)=O 30.4%
COc1ccc(NC(=O)O[C@H]2[C@H](OC(=O)Nc3ccccc3)[C@H](OC(=O)Nc3ccccc3)[C@@H](OC)O[C@@H]2CO)cc1 32.3%
C[C@H](NC(=O)N(C)C[C@@H]1OCc2ccccc2-c2c(n(C)c3ccccc23)C(=O)N([C@H](C)CO)C[C@H]1C)c1ccccc1 18.8%
CC(=O)N(C)C[C@H]1Oc2ncc(-c3ccc(C(=O)N(C)C)cc3)cc2C(=O)N([C@H](C)CO)C[C@H]1C -8.17%
CO[C@@H]1CN(C)C(=O)c2ccc(NC(=O)Nc3ccc4c(c3)OCO4)cc2OC[C@@H](C)NC[C@@H]1C 10.6%
COCC(=O)Nc1ccc2c(c1)C(=O)N(C)C[C@@H](OC)[C@H](C)CN[C@H](C)CO2 -10.3% [at 1.95 µM]
COc1ccc(CN(C)C[C@H]2OCCCC[C@@H](C)Oc3ccc(NC(=O)Nc4ccc5c(c4)OCO5)cc3C(=O)N([C@@H](C)CO)C[C@@H]2C)cc1 44.6%
C[C@@H]1CN([C@@H](C)CO)C(=O)c2ccccc2-c2ccccc2CO[C@H]1CN(C)S(=O)(=O)c1ccsc1 36%
C[C@@H](C(=O)N(C)C[C@H]1OCc2ccccc2-c2ccccc2C(=O)N([C@@H](C)CO)C[C@@H]1C)c1ccccc1 -9.53% [at 8 µM]
C[C@@H]1CCCCO[C@H](CN(C)S(=O)(=O)c2ccc(Cl)cc2)[C@H](C)CN([C@@H](C)CO)C(=O)c2cc(N(C)C)ccc2O1 25.4%
O=C(N[C@H]1C=C[C@@H](CC(=O)N2CCOCC2)O[C@H]1CO)c1cccc(F)c1 9.04%
C[C@@H]1CN([C@H](C)CO)C(=O)c2cc(C#C[C@@H](C)O)cnc2O[C@@H]1CN(C)Cc1ccc(-c2ccccc2)cc1 -9.01% [at 1.95 µM]
C[C@@H]1CCCCO[C@@H](CN(C)CC2CC2)[C@H](C)CN([C@H](C)CO)C(=O)c2cc(NC(=O)Nc3cccc4ccccc34)ccc2O1 12.9%
COCC(=O)Nc1ccc2c(c1)C(=O)N(C)C[C@@H](OC)[C@H](C)CN(C(=O)CN1CCOCC1)[C@H](C)CO2 -15.1% [at 2.1 µM]
C[C@H]1CN([C@@H](C)CO)C(=O)c2cc(NC(=O)CCC(F)(F)F)ccc2O[C@H]1CN(C)Cc1ccc(-c2ccccc2)cc1 46.6%
CO[C@H]1CN(C)C(=O)c2cc(NC(=O)Nc3cccc(F)c3)ccc2OC[C@H](C)N(C)C[C@H]1C -7.19% [at 0.5 µM]
COc1ccc([Si](C)(C)[C@H]2[C@H](CCO)O[C@@]3(C(=O)N(C)c4ccccc43)[C@@H]2C)cc1 12.6% [at 8 µM]
CCCC#Cc1ccc2c(c1)O[C@@H](CN(C)Cc1ccncc1)[C@H](C)CN([C@H](C)CO)S2(=O)=O 15.9%
COc1cccc(S(=O)(=O)Nc2ccc3c(c2)[C@H]2C[C@@H](CC(=O)NC4CCCCC4)O[C@@H](CO)[C@H]2O3)c1 -11.1% [at 1.95 µM]
O=C(C[C@H]1C[C@H]2c3cc(NC(=O)Nc4ccc(C(F)(F)F)cc4)ccc3O[C@H]2[C@@H](CO)O1)NC1CCCCC1 -14.7% [at 1.95 µM]
COc1ccc(S(=O)(=O)N(C)C[C@@H]2Oc3ccc(NC(=O)CCCN(C)C)cc3CC(=O)N([C@@H](C)CO)C[C@H]2C)cc1 -7.02% [at 1.95 µM]
CO[C@@H]1CN(C)C(=O)c2cc(NC(=O)Nc3ccc(F)cc3)ccc2OC[C@H](C)NC[C@H]1C -13.4% [at 1.95 µM]
CO[C@H]1CN(C)C(=O)c2cc(NC(=O)Nc3ccc(F)cc3)ccc2OC[C@@H](C)NC[C@@H]1C -7.9% [at 0.5 µM]
CCC(=O)Nc1ccc2c(c1)C(=O)N(C)C[C@@H](OC)[C@@H](C)CN[C@@H](C)CO2 6.81% [at 0.5 µM]
CO[C@@H]1CN(C)C(=O)c2ccc(NC(=O)Nc3ccc4c(c3)OCO4)cc2OC[C@H](C)NC[C@H]1C -8.6% [at 0.5 µM]
CO[C@H]1CN(C)C(=O)c2cc(NC(=O)Nc3ccc(F)cc3)ccc2OC[C@H](C)NC[C@@H]1C -22.1%
C[C@@H]1CN([C@H](C)CO)C(=O)c2cc(NC(=O)Nc3ccc4c(c3)OCO4)ccc2O[C@H]1CN(C)Cc1ccccc1 22.6%
COc1ccc(NC(=O)N[C@H]2C=C[C@@H](CC(=O)NC3CCCCC3)O[C@H]2CO)cc1 -14.6% [at 1.95 µM]
COc1ccc(CN(C)C[C@H]2OCCCC[C@@H](C)Oc3ccc(NC(=O)Nc4ccc(F)cc4)cc3C(=O)N([C@@H](C)CO)C[C@@H]2C)cc1 19.8% [at 8 µM]
COCC#Cc1ccc2c(c1)O[C@H](CN(C)C)[C@@H](C)CN([C@H](C)CO)S2(=O)=O 7.09%
CO[C@H]1CN(C)C(=O)c2cc(NC(=O)c3ccccc3)ccc2OC[C@@H](C)N(C)C[C@@H]1C -8.25% [at 8 µM]
C[C@@H]1CN([C@@H](C)CO)C(=O)c2c(c3ccccc3n2C)-c2ccccc2CO[C@@H]1CN(C)S(=O)(=O)c1cccc(F)c1 6.96% [at 8 µM]
